# Measurements taken from PubChem BioAssay.
# Active and inactive are the calls of the source.
# Tests used:
# [1] = binders of probe aFSTL3 on microarray, primary screen, stem cell growth factor project, biochemical, small-molecule microarray, fluorescence 635/667 (AID 1064); conditions: higher = more signal;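 note: measures binding of the biotinylated anti-FSTL3 antibody to printed compounds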
# [2] = binders from COS7 lysate, DM2A8 probe, primary screen, torsin A project, cell lysate, small-molecule microarray, fluorescence 635/667 (AID 1065); conditions: higher = more signal, COS7 lysate expressing mutant human TOR1A
# [3] = binders of probe aFGF2 on microarray, primary screen, stem cell growth factor project, biochemical, small-molecule microarray, fluorescence 635/667 (AID 1067); conditions: higher = more signal;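 note: measures binding of biotinylated aFGF2 protein to printed compounds on slides; z-score merges feature fluorescence and signal-to-noise across triplicate slides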
# [4] = binders of probe aFGF10 on microarray, primary screen, stem cell growth factor project, biochemical, small-molecule microarray, fluorescence 635/667 (AID 1071); conditions: higher = more signal;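 note: score merges 667 nm spot intensity and signal to noise from triplicate slides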
# [5] = molecular target: Neurogenic locus notch homolog protein 2 (Homo sapiens) (UniProt Q04721); experiment: Notch2 binders on small-molecule microarrays, primary screen, biochemical, small-molecule microarray, 635 nm fluorescence, stem cell growth factors (AID 1073); conditions: Notch2 binding, higher = more signal
# Sequence of Neurogenic locus notch homolog protein 2 (Homo sapiens) (Q04721 whole entry, looked up, canonical isoform): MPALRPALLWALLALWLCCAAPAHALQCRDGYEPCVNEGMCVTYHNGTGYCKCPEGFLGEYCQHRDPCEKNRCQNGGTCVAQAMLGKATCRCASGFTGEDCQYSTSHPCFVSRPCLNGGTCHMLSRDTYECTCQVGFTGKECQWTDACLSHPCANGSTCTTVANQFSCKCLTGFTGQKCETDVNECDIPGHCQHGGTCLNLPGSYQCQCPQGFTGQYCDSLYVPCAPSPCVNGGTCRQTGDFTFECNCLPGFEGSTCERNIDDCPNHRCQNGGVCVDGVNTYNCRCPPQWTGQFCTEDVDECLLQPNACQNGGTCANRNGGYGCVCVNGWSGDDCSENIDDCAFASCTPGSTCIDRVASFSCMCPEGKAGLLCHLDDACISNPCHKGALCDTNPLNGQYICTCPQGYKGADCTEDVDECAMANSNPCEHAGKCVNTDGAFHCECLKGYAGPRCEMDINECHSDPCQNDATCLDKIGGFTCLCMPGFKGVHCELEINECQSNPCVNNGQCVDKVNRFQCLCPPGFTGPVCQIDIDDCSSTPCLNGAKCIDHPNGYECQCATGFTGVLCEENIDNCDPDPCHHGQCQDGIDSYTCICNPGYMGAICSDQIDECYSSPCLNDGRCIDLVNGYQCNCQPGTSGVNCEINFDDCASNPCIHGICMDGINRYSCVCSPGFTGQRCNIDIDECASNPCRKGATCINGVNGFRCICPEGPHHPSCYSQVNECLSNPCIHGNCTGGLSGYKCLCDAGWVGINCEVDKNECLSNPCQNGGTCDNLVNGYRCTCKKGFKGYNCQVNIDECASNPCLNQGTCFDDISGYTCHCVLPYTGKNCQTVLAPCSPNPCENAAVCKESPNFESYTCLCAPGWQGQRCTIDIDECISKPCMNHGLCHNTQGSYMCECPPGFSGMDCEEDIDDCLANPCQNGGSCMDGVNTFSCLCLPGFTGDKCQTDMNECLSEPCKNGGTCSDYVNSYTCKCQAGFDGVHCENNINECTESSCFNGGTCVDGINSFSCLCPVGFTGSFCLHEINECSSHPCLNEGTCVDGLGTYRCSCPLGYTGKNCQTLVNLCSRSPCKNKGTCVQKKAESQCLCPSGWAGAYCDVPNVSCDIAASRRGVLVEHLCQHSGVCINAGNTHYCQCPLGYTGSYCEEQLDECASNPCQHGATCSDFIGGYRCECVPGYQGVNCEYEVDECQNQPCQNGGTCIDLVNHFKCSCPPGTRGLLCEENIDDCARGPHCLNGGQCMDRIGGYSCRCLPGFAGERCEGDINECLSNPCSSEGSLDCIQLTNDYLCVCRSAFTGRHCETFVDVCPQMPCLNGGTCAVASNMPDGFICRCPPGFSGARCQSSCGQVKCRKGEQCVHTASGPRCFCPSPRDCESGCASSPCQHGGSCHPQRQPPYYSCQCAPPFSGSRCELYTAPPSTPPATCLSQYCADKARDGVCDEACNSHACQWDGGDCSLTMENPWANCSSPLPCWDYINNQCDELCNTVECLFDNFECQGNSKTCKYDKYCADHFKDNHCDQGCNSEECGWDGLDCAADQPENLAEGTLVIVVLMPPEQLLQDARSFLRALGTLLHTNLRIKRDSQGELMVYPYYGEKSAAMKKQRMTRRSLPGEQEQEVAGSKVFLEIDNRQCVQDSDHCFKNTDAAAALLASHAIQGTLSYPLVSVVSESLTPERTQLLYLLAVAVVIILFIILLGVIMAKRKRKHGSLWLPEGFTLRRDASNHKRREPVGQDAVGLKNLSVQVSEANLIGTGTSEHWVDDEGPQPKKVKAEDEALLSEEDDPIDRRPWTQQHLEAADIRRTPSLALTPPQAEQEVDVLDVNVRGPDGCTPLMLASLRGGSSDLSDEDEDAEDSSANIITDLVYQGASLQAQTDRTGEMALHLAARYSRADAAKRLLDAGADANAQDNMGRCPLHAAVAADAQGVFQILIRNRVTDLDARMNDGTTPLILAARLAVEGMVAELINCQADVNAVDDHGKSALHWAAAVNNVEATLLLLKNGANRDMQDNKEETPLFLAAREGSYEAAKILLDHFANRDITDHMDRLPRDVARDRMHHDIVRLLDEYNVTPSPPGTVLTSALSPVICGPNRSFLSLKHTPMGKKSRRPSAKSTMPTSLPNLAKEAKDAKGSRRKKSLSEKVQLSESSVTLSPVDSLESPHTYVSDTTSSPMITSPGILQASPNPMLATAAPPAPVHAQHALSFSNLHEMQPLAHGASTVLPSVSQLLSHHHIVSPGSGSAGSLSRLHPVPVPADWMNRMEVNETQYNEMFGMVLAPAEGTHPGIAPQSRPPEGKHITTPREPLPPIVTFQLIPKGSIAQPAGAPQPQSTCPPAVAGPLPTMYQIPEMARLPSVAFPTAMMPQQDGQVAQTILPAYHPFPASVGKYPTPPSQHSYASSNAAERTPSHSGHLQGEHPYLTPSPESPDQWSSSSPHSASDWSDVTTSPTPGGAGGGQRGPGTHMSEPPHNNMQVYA
# [6] = molecular target: Pro-neuregulin-1, membrane-bound isoform (Homo sapiens) (UniProt Q02297); experiment: NRG1 binders on small-molecule microarrays, primary screen, psychiatric disease protein project, biochemical, small-molecule microarray, fluorescence 635/667 (AID 1075); conditions: NRG1 binding, 635 nm fluorescence, higher = more signal;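 note: score combines 667 nm spot fluorescence with signal to noise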
# Sequence of Pro-neuregulin-1, membrane-bound isoform (Homo sapiens) (Q02297 whole entry, looked up, the tested form may be a part, canonical isoform): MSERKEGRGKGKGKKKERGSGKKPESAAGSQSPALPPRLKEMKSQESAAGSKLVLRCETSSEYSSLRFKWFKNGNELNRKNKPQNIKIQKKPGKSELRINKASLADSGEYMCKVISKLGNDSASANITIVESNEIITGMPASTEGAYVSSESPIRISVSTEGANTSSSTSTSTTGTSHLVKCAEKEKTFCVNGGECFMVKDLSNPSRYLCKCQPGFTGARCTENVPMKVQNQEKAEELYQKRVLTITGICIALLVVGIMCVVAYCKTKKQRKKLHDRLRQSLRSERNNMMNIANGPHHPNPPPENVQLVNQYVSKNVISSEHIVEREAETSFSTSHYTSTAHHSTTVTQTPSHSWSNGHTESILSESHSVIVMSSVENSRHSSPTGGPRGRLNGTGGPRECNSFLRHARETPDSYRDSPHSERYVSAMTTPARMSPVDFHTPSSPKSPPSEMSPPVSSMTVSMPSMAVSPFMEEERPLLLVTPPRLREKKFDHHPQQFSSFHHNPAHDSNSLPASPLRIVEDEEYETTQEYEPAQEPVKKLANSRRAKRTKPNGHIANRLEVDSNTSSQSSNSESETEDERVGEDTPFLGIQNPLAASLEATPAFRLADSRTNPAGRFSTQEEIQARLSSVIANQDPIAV
# [7] = tested on: Neuregulin-1 EGF-like domain; experiment: binders of neuregulin-1 EGF-like domain, primary screen, biochemical, small-molecule microarray, 635 nm fluorescence (AID 1081); conditions: small-molecule microarray binding, higher = more signal;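 note: binding of the protein to compounds printed on small-molecule microarray slides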
# [8] = FRG1 promoter luciferase signal modulators, primary screen, FRG1 inhibition for FSHD, cell-based, C2C12 myotubes, firefly/Renilla luciferase, luminescence (AID 1084); conditions: higher = more signal, called active from +8 up or from −8 down
# [9] = binders of probe aFST on microarray, primary screen, stem cell growth factor project, biochemical, small-molecule microarray, fluorescence 635/667 (AID 1086); conditions: higher = more signal;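 note: score merges 667 nm fluorescence with signal-to-noise of each printed compound spot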
# [10] = binders of probe aHhip on microarray, primary screen, stem cell growth factor project, biochemical, small-molecule microarray, fluorescence 635/667 (AID 1087); conditions: higher = more signal;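 note: score merges spot fluorescence at 667nm with spot signal to noise ratio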
# [11] = tested on: PRMT1 (protein arginine N-methyltransferase 1); experiment: PRMT1 binders on small-molecule microarrays, primary screen, biochemical, small-molecule microarray, 635 nm fluorescence (AID 1088); conditions: small-molecule microarray binding, higher = more signal;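 note: binding of Prmt1 protein to compounds spotted on small-molecule microarray slides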
# [12] = yeast growth modulation, basal conditions, primary screen, YJM789 clinical isolate, OD600, 24 h (AID 1089);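 note: growth of clinical yeast isolate S. cerevisiae YJM 789 seeded 1000 cells per well; test concentration not given here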; conditions: S. cerevisiae YJM789 growth, higher = more signal, called active from +8 up or from −8 down
# [13] = fission yeast growth modulation, primary screen, strain 972, OD600, 24 h, no modulator (AID 1090);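 note: basal condition with compound alone and no growth modifier present; test concentration not given here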; conditions: S. pombe 972 growth, higher = more signal, called active from +8 up or from −8 down
# [14] = S. cerevisiae growth modulation with rapamycin, primary screen, strain BY4716, OD600, 96 h (AID 1091); conditions: higher = more signal, called active from +8 up or from −8 down; note: test concentration not given here
# [15] = molecular target: Torsin-1A-interacting protein 2 (Homo sapiens) (UniProt Q8NFQ8); experiment: LULL1 binders on small-molecule microarray, primary screen, cell lysate, human LULL1 lysate, 635/667 nm fluorescence (AID 1092); conditions: hLULL1 lysate binding, 635 nm fluorescence, higher = more signal;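 note: probe is lysate of COS7 cells overexpressing human LULL1; score merges per-feature 667 nm fluorescence with signal-to-noise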
# Sequence of Torsin-1A-interacting protein 2 (Homo sapiens) (Q8NFQ8 whole entry, looked up): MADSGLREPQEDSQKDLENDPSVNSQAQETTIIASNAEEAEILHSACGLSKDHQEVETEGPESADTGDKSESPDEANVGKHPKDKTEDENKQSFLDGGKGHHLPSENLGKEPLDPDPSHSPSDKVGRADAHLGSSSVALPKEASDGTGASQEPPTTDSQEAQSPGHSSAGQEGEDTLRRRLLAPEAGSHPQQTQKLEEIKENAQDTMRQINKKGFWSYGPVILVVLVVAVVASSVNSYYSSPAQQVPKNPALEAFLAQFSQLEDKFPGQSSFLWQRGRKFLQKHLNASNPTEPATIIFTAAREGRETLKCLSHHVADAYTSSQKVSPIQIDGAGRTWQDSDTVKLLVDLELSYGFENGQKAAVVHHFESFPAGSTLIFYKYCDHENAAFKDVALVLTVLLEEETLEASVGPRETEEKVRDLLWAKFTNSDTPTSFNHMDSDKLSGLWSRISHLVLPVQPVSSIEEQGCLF
# [16] = E. coli growth modulation, two-sided OD650, primary screen, E. coli filamentation project, strain DRC41, 24 h (AID 1093); conditions: OD650, 24 h, higher = more signal, called active from +8 up or from −8 down;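 note: MC1000 strain lacking acrAB efflux and sulA so SOS filamentation is blocked; test concentration not given here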
# [17] = small-molecule microarray binders of probe aLefty2, primary screen, biochemical, biotinylated probe, 635/667 nm fluorescence (AID 1094); conditions: higher = more signal;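 note: score merges spot fluorescence near 667 nm with spot signal-to-noise ratio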
# [18] = tested on: Noggin (protein binding on small-molecule microarray); experiment: Noggin binders on small-molecule microarray, primary screen, biochemical, 635/667 nm fluorescence (AID 1095); conditions: 635 nm fluorescence, higher = more signal;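 note: score merges 667 nm feature fluorescence with signal to noise over triplicate slides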
# [19] = molecular target: Neurogenic locus notch homolog protein 3 (Homo sapiens) (UniProt Q9UM47); experiment: NOTCH3 binders on small-molecule microarray, primary screen, biochemical, 635/667 nm fluorescence (AID 1096); conditions: NOTCH3 binding, 635 nm fluorescence, higher = more signal
# [20] = small-molecule microarray binders of probe aEGFR, primary screen, biochemical, biotinylated probe, 635/667 nm fluorescence (AID 1097); conditions: higher = more signal;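 note: probe is a biotinylated anti-EGFR antibody binding compounds printed on slides; score combines fluorescence near 667 nm and signal to noise of each spot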
smiles,measurement,setting,value
COc1ccc(C(O)C2C=CC3C(=O)N(c4ccccc4)C(=O)C3N2Nc2ccccc2F)cc1OCc1ccccc1 (stereo not given),composite z-score,[1],0.873
same,composite z-score,[2],-0.217
same,composite z-score,[3],0.5
same,composite z-score,[4],0.775
same,composite z-score,[5],1.65
same,composite z-score,[6],1.17
same,composite z-score,[7],0.99
same,z-score,[8],3.15 (inactive)
same,composite z-score,[9],1.1
same,composite z-score,[10],0.0274
same,composite z-score,[11],0.946
same,z-score,[12],-0.306 (inactive)
same,z-score,[13],0.754 (inactive)
same,z-score,[14],1 (inactive)
same,composite z-score,[15],2.94
same,z-score,[16],-0.994 (inactive)
same,composite z-score,[17],0.312
same,composite z-score,[18],-0.0436
same,composite z-score,[19],0.386
same,composite z-score,[20],0.308
CCCCc1cn(C[C@H](Cc2ccccc2)NC(=O)N[C@H](CO)CCc2oc(C(C)=O)c(C(=O)OC)c2C(=O)OC)nn1,composite z-score,[1],-0.422
same,composite z-score,[2],0.651
same,composite z-score,[3],-0.166
same,composite z-score,[4],0.864
same,composite z-score,[5],1.56
same,composite z-score,[6],0.979
same,composite z-score,[7],1.32
same,z-score,[8],0.833 (inactive)
same,composite z-score,[9],0.839
same,composite z-score,[10],-0.0994
same,composite z-score,[11],1.54
same,z-score,[12],-0.425 (inactive)
same,z-score,[13],-0.0326 (inactive)
same,z-score,[14],-0.173 (inactive)
same,composite z-score,[15],1.7
same,z-score,[16],0.0003 (inactive)
same,composite z-score,[17],0.165
same,composite z-score,[18],1.14
same,composite z-score,[19],1.1
same,composite z-score,[20],0.114
Cc1ccc(C(C)CC(O)C2C=CC3C(=O)N(C)C(=O)C3N2NC(=O)OC(C)(C)C)o1 (stereo not given),composite z-score,[1],-0.112
same,composite z-score,[2],0.6
same,composite z-score,[3],0.239
same,composite z-score,[4],0.687
same,composite z-score,[5],0.868
same,composite z-score,[6],1.67
same,composite z-score,[7],0.883
same,z-score,[8],0.385 (inactive)
same,composite z-score,[9],0.889
same,composite z-score,[10],-0.27
same,composite z-score,[11],1.42
same,z-score,[12],0.309 (inactive)
same,z-score,[13],-0.63 (inactive)
same,z-score,[14],0.101 (inactive)
same,composite z-score,[15],3
same,z-score,[16],-0.615 (inactive)
same,composite z-score,[17],0.0682
same,composite z-score,[18],0.68
same,composite z-score,[19],1.06
same,composite z-score,[20],0.0681
CCCCN1CC=CC23O[C@@H]4/C=C\CCC(C)OC(=O)C4[C@H]2C(=O)N(CCCCCO)[C@@H]3C1=O (stereo not given in full),composite z-score,[1],0.141
same,composite z-score,[2],-0.421
same,composite z-score,[3],-0.132
same,composite z-score,[4],-1.16
same,composite z-score,[5],-0.784
same,composite z-score,[6],0.768
same,composite z-score,[7],0.178
same,z-score,[8],0.464 (inactive)
same,composite z-score,[9],-0.526
same,composite z-score,[10],-0.0994
same,composite z-score,[11],0.445
same,z-score,[12],-0.402 (inactive)
same,z-score,[13],-0.831 (inactive)
same,z-score,[14],-0.868 (inactive)
same,composite z-score,[15],1.72
same,z-score,[16],0.0029 (inactive)
same,composite z-score,[17],-0.205
same,composite z-score,[18],-0.976
same,composite z-score,[19],-0.292
same,composite z-score,[20],-0.227
CC1CC/C=C\[C@H]2OC34C=CCN(C(C)(C)C)C(=O)[C@H]3N(CCCCCCO)C(=O)[C@@H]4C2C(=O)O1 (stereo not given in full),composite z-score,[1],0.237
same,composite z-score,[2],-0.153
same,composite z-score,[3],-0.149
same,composite z-score,[4],0.0097
same,composite z-score,[5],-0.945
same,composite z-score,[6],0.866
same,composite z-score,[7],1.13
same,z-score,[8],-1.09 (inactive)
same,composite z-score,[9],-0.222
same,composite z-score,[10],-0.0994
same,composite z-score,[11],-0.005
same,z-score,[12],-0.242 (inactive)
same,z-score,[13],-0.357 (inactive)
same,z-score,[14],-0.19 (inactive)
same,composite z-score,[15],1.4
same,z-score,[16],-0.31 (inactive)
same,composite z-score,[17],-0.183
same,composite z-score,[18],-0.597
same,composite z-score,[19],0.0452
same,composite z-score,[20],-0.371
C=CCOC(=O)[C@H]1[C@@H]2C(=O)O[C@@H](c3ccccc3)[C@@H](c3ccccc3)N2[C@@H](c2ccc(OCCOC(=O)[C@@H]3C[C@@H]4C(=O)N5CCC[C@H]5C(=O)N4[C@@H]3c3cccc(OCCO)c3)cc2)[C@]12C(=O)Nc1ccccc12,composite z-score,[1],0.0458
same,composite z-score,[2],0.629
same,composite z-score,[3],0.0584
same,composite z-score,[4],0.808
same,composite z-score,[5],0.761
same,composite z-score,[6],1.26
same,composite z-score,[7],1.31
same,z-score,[8],0.999 (inactive)
same,composite z-score,[9],0.356
same,composite z-score,[10],0.382
same,composite z-score,[11],1.53
same,z-score,[12],1.06 (inactive)
same,z-score,[13],0.983 (inactive)
same,z-score,[14],2.72 (inactive)
same,composite z-score,[15],2.64
same,z-score,[16],0.0706 (inactive)
same,composite z-score,[17],0.108
same,composite z-score,[18],0.98
same,composite z-score,[19],1.13
same,composite z-score,[20],0.0617
CC(C)c1ccc(NN2C(C(O)C(c3ccccc3)c3ccccc3)C=CC3C(=O)N(c4ccccc4)C(=O)C32)cc1 (stereo not given),composite z-score,[1],-0.304
same,composite z-score,[2],-0.612
same,composite z-score,[3],0.116
same,composite z-score,[4],0.903
same,composite z-score,[5],1.53
same,composite z-score,[6],1.63
same,composite z-score,[7],1.26
same,z-score,[8],0.358 (inactive)
same,composite z-score,[9],1.25
same,composite z-score,[10],0.452
same,composite z-score,[11],1.56
same,z-score,[12],0.709 (inactive)
same,z-score,[13],-0.223 (inactive)
same,z-score,[14],1.04 (inactive)
same,composite z-score,[15],2.63
same,z-score,[16],-2.08 (inactive)
same,composite z-score,[17],0.0399
same,composite z-score,[18],0.63
same,composite z-score,[19],1.06
same,composite z-score,[20],0.104
COCCOC(=O)N1C(=O)[C@@]2(c3cc(C#Cc4ccc(OC)cc4)ccc31)[C@H](c1ccccc1OCCO)N1[C@H](c3ccccc3)[C@H](c3ccccc3)OC(=O)[C@H]1[C@@H]2C(=O)N1CCN(c2ncccn2)CC1,composite z-score,[1],-0.173
same,composite z-score,[2],0.489
same,composite z-score,[3],-0.0336
same,composite z-score,[4],0.619
same,composite z-score,[5],0.568
same,composite z-score,[6],0.4
same,composite z-score,[7],1.23
same,z-score,[8],-1.23 (inactive)
same,composite z-score,[9],0.172
same,composite z-score,[10],-0.0618
same,composite z-score,[11],1.35
same,z-score,[12],3.34 (inactive)
same,z-score,[13],1.95 (inactive)
same,z-score,[14],7.23 (inactive)
same,composite z-score,[15],2.22
same,z-score,[16],0.579 (inactive)
same,composite z-score,[17],-0.115
same,composite z-score,[18],0.936
same,composite z-score,[19],0.836
same,composite z-score,[20],-0.058
O=C1OCCC/C=C\[C@H]2OC34C=CCN(CCN5CCOCC5)C(=O)[C@H]3N(CCCO)C(=O)[C@@H]4C12 (stereo not given in full),composite z-score,[1],-0.0893
same,composite z-score,[2],0.95
same,composite z-score,[3],-0.168
same,composite z-score,[4],-1.07
same,composite z-score,[5],-0.793
same,composite z-score,[6],1.47
same,composite z-score,[7],0.993
same,z-score,[8],0.562 (inactive)
same,composite z-score,[9],-0.209
same,composite z-score,[10],-0.216
same,composite z-score,[11],-0.622
same,z-score,[12],-1.35 (inactive)
same,z-score,[13],-0.632 (inactive)
same,z-score,[14],-0.595 (inactive)
same,composite z-score,[15],3.54
same,z-score,[16],-0.44 (inactive)
same,composite z-score,[17],-0.381
same,composite z-score,[18],-0.813
same,composite z-score,[19],-0.93
same,composite z-score,[20],-0.199
COCCOC(=O)N1C(=O)[C@@]2(c3ccccc31)[C@H](c1ccccc1OCCO)N1[C@H](c3ccccc3)[C@H](c3ccccc3)OC(=O)[C@H]1[C@@H]2C(=O)Nc1nc2ccccc2s1,composite z-score,[1],-0.223
same,composite z-score,[2],1.03
same,composite z-score,[3],0.0186
same,composite z-score,[4],1.11
same,composite z-score,[5],1.02
same,composite z-score,[6],0.961
same,composite z-score,[7],1.21
same,z-score,[8],-1.02 (inactive)
same,composite z-score,[9],0.215
same,composite z-score,[10],0.0274
same,composite z-score,[11],1.56
same,z-score,[12],1.68 (inactive)
same,z-score,[13],0.981 (inactive)
same,z-score,[14],4.61 (inactive)
same,composite z-score,[15],2.25
same,z-score,[16],2.25 (inactive)
same,composite z-score,[17],-0.0285
same,composite z-score,[18],1.47
same,composite z-score,[19],1.09
same,composite z-score,[20],-0.0244
